The record followed here is the OligoGym collection.
Also: reference of the scale not given here.

One assay addresses CXCL1. In words: pooled miR-30 sensor sort-seq; sequence = guide strand. To be noted: shRNA.
Consider TTGAGGCAAGCTTTCCGCCCAT, for which the sensor-assay potency score (higher = more potent) is -0.645.
The sequence TTCCGCCCATTCTTGAGTGTGG showed a sensor-assay potency score (higher = more potent) of -0.98.
The same measure, in the same setting: the result for TAACTATGGGGGATGCAGGATT reads -1.31; that for TTCGATGATTTTCTTAACTATG, -1.26.
Still for that read-out and setting: with TTAACTATGGGGGATGCAGGAT the figure was -1.04; with TTCACGTTCACACTTTGGATGT, -1.04.

For another assay, the target named is CXCL3. The assay is described as above. To be noted: shRNA.
Turning to TTGAGACAAGCTTTCTTCCCAT, the sensor-assay potency score (higher = more potent) came out at 0.654.
The same measure, in the same setting: with TTGTTCAGTATCTTTTCGATGA the figure was -0.149; with TAAATAATCAGGACTGAGCTAT, -0.218.
In turn, TTTGATGAAACACACTCACATC registered a sensor-assay potency score (higher = more potent) of -1.05.
Sequence TTTCTTCCCATTCTTGAGTGTG displayed a sensor-assay potency score (higher = more potent) of -0.403.
Same read-out and setting: the result for TAAATAAGTAGAACCCTCGTAA reads -0.0177; that for TGAGACAAGCTTTCTTCCCATT, -1.23; that for ATGATTTTCTGAACCATGGGGG, -0.165.
The same measure, in the same setting: with TTCGATGATTTTCTGAACCATG the figure was -0.954; with TGCAGTGTCTGCAAGCACTGGC, 0.137; with TAGTCAAACACATTAAGTCCTT, -0.625.
On the same count and under the same terms, with TACATAAATAAGTAGAACCCTC the figure was -0.724.

The next assay deals with CXorf40A. The description is as above. Particulars: shRNA.
Sequence TTGGTCAGTACAGCTTGATTTT showed a sensor-assay potency score (higher = more potent) of -1.4.
The same measure, in the same setting: the result for TCAGGTTGGTCAGTACAGCTTG reads 0.439.
The same measure, in the same setting: the result for TCAGTACAGCTTGATTTTCTAG reads -0.864.
Still for that read-out and setting: with TCCACCAGCAGCTCCCGCCAGG the figure was -1.9; with TTCAGGTTGGTCAGTACAGCTT, -0.578; with TACAGCTTGATTTTCTAGTTCC, 0.219.

Another assay has as its target CXorf41. The description is as above. To be noted: shRNA.
Turning to TATCATCATATTCTGCTCCTTC, the sensor-assay potency score (higher = more potent) is 0.467.
Still for that read-out and setting: the result for TTGAGCTCTTCTATTTGGGGTG reads 0.00833; that for TAACTGAAGAAACACTCTCAAA, -1.54.
Sequence TTATCAACAGCTTCTTCTGAGG had a sensor-assay potency score (higher = more potent) of -1.2.
Still for that read-out and setting: the result for TTCAATTATGTAATTGACCATG reads -1.17.
Same read-out and setting: the result for TTTATTACCTGTATATTCCAGA reads 0.269; that for TAACATCCCACATATCATCATA, -1.24; that for TTAGCCACTAGTTCACTGCAAC, -0.799.
In turn, TAGTTCACTGCAACAACCTGTT showed a sensor-assay potency score (higher = more potent) of -0.276.
On the same count and under the same terms, the result for TATATCTTCAGTTCCCACCTGC reads 0.748; that for TAACTCTCTTTTCATAGTCATA, -1.66; that for TTCTTCAGGATTAAGTAGCTTA, 0.137.

Another assay has as its target CXorf56. The description is as above. Particulars: shRNA.
Consider TATGAGTCAGCAACTTCCCTAG, for which the sensor-assay potency score (higher = more potent) is 0.0765.
Still for that read-out and setting: the result for TTGCCCATGTCTTTGGTCCGTT reads -0.538.
The same measure, in the same setting: with ATATGAGTCAGCAACTTCCCTA the figure was -0.79; with TACTGCTCCATCCACAATGAAG, -1.81.
